Records with an inconclusive call do not appear. Active and inactive are the calls of the source. The call rests on the fitted dose curve; in most records, active means well fitted inhibition curve with a large enough effect; inconclusive means small, poorly fitted or top-dose-only effect; inactive means flat fitted curve, though single readings scatter. Where a SMILES comes first, the peptide text is derived from it.

The test system of this experiment is HaCat. Put plainly: Cytotoxic Profiling of Annotated Libraries Using Quantitative High-Throughput Screening (AID 1296008). Further: nearly all actives have a fitted effect of over 60% in size. As to conditions: Five cell lines viability, CellTiter-Glo ATP luminescence, 48-72 h; max response: active compounds read low. Put shortly:
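Cytotoxicity was measured as CellTiter-Glo ATP luminescence, read after 10 min at room temperature. Compound treatment of the cells lasted 48 or 72 hr at 37 degrees Celsius in a qHTS format.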
On to `OCC1OC(Oc2cc(O)cc(/C=C/c3ccc(OC4OC(CO)C(O)C(O)C4O)cc3O)c2)C(O)C(O)C1O` (centres undefined), for which the compound was called inactive.
The result for `C[C@@H]1O[C@@H](O[C@H]2[C@H](O[C@H]3[C@H](O[C@H]4CC[C@@]5(C)C(CC[C@]6(C)C5CC=C5[C@@H]7CC(C)(C)CC(=O)[C@]7(C)CC[C@]56C)[C@@]4(C)CO)O[C@H](C(=O)O)[C@@H](O)[C@@H]3O)O[C@H](CO)[C@H](O)[C@@H]2O)[C@H](O)[C@H](O)[C@H]1O` (some centres undefined) reads “inactive”; that for `CC(O)C/C=C/C=C/C(=O)OC1C=C2COC(=O)C2(O)C2(C)CCCC(C)(C)C12` (centres undefined), “inactive”.
With `C[C@@H]1O[C@@H](O[C@H]2[C@H](O)[C@@H](O[C@@H]3O[C@H](CO)[C@H](O)[C@H](O)[C@H]3O)[C@H](O[C@H]3CC[C@@]4(C)C(CC[C@]5(C)C4CC=C4[C@@H]6CC(C)(C)CC[C@]6(C(=O)O[C@@H]6O[C@H](CO)[C@@H](O)[C@H](O)[C@H]6O)CC[C@]45C)C3(C)C)O[C@@H]2C(=O)O)[C@H](O)[C@H](O)[C@H]1O` (some centres undefined), the result was inactive.
The result for `COc1ccnc(CCc2nc3ncccc3[nH]2)c1` reads “inactive”.
Turning to `CC(=O)O[C@@H]1[C@H](O[C@@H]2OC[C@](O)(CO)[C@H]2O)[C@@H](O[C@@H]2O[C@@H](C)[C@H](O)[C@@H](O[C@@H]3O[C@H](CO)[C@@H](O)[C@H](O)[C@H]3O)[C@H]2O)[C@H](OC(=O)[C@]23CCC(C)(C)C[C@H]2C2=CCC4[C@@]5(C)C[C@H](O)[C@H](O[C@@H]6O[C@H](C(=O)O)[C@@H](O)[C@H](O)[C@H]6O)[C@@](C)(C(=O)O)C5CC[C@@]4(C)[C@]2(C)CC3)O[C@@H]1C` (some centres undefined), the compound was classed as inactive.
The result for `CC(C)CC(=O)O[C@@H]1O[C@H](CO)[C@@H](O[C@H]2O[C@H](C)[C@@H](N[C@H]3C=C(CO)[C@@H](O[C@H]4O[C@H](CO)[C@@H](O[C@H]5O[C@H](CO)[C@@H](O[C@H]6O[C@H](CO)[C@@H](O)[C@H](O)[C@H]6O)[C@H](O)[C@H]5O)[C@H](O)[C@H]4O)[C@H](O)[C@H]3O)[C@H](O)[C@H]2O)[C@H](O)[C@H]1O` reads “inactive”.
Consider `NC[C@H]1CCC[C@@H](CNC(=O)[C@@H](Cc2c[nH]c3ccccc23)NC(=O)N2CCC3(C=Cc4ccccc43)CC2)C1`, for which the compound was called inactive.
The result for `CC1CCC2(C)CCC3(C)C(=CCC4C5(C)CCC(O)C(C)(C(=O)O)C5CCC43C)C2C1C` (centres undefined) reads “inactive”.
Next, `C[C@@H]1O[C@@H](O[C@H]2[C@@H]3C=CO[C@@H](O[C@@H]4O[C@H](CO)[C@@H](O)[C@H](O)[C@H]4O)[C@@H]3[C@@]3(CO)O[C@@H]23)[C@H](O)[C@H](O)[C@H]1OC(=O)/C=C/c1ccc(O)cc1`: “inactive”.
`CC(CC12CCCN1C(=O)C1CCCN1C2=O)OC(N)=O` (centres undefined): the outcome was inactive.
`CC/C=C\C(O)C(O)C1=C(C)C(=O)C2(O1)C(=O)NC(OC)(C(=O)c1ccccc1)C2O` (centres undefined): the compound was called inactive.
The result for `COc1c2cc(c(O)c1OC)CCCCC(O)CCc1ccc(O)c-2c1` (centres undefined) reads “inactive”; that for `CC1CC(=O)[C@]2(O)C(C(=O)OCCc3ccc(O)cc3)=CO[C@@H](O[C@@H]3O[C@H](CO)[C@@H](O)[C@H](O)[C@H]3O)[C@H]12` (some centres undefined), “inactive”; that for `COC(=O)C1=CO[C@@H](O[C@@H]2O[C@H](CO)[C@@H](O)[C@H](O)[C@H]2O)C2C1CC(O)C2C` (some centres undefined), “inactive”.
Next, `CC(=O)OC[C@]12[C@H](OC(C)=O)[C@H](OC(=O)c3ccccc3)[C@@H]3[C@@H](OC(C)=O)[C@]1(OC3(C)C)[C@H](C)C[C@H](OC(=O)c1ccccc1)[C@@H]2OC(=O)c1ccccc1`: “inactive”.
For `C[C@]1(C2CCCC2)Cc2cc(OCC(=O)O)c(Cl)c(Cl)c2C1=O`, the call was inactive.
Take `CC(NC(=O)c1ccccc1N)C(=O)O` (centres undefined): the call was inactive.
Next, `O=C(Nc1ccn(Cc2c(F)cccc2C(F)(F)F)n1)c1c(F)cccc1F`: “inactive”; `O=C(OC(C(F)(F)F)C(F)(F)F)N1CCN(Cc2cccc(Oc3ccccc3)c2)CC1`: “inactive”; `C[C@H]1CC[C@@]2(OC1)O[C@H]1CC3C4CC[C@H]5C[C@@H](O)CC[C@]5(C)C4CC(=O)[C@]3(C)[C@H]1[C@@H]2C` (some centres undefined): “inactive”.
Next, `Cc1oc(S(=O)(=O)N2CCCCC2)cc1NC(=O)Nc1ccccc1`: “inactive”; `CCC(C)/C=C(C)/C=C/C1=CC2=C(Cl)C(=O)C(C)(OC(C)=O)C(=O)C2=CN1C(CC(=O)O)C(=O)O` (centres undefined): “inactive”.
As for `CC(C)[C@](O)(c1ccc2cc(OC(F)F)c(OC(F)F)cc2c1)c1cn[nH]n1`, the compound was classed as inactive.
The result for `COc1cc(C(=O)OC[C@H]2O[C@@H](OC(C)(C)C(=O)O)[C@H](O)[C@@H](O)[C@@H]2O)cc(OC)c1O` reads “inactive”.
Take `COc1cc(C(C)=O)ccc1O[C@@H]1O[C@H](CO)[C@@H](O)[C@H](O)[C@H]1O`: the call was inactive.
The result for `CC1(C)C(=O)CCC2(C)C1C(O)C=C1COC(=O)C12O` (centres undefined) reads “inactive”; that for `COc1cc(/C=C/c2ccccc2)c(C(=O)O)c(O)c1CC=C(C)C`, “inactive”; that for `CCC(C)C(C(=O)O)N1Cc2c(OCC=C(C)C)c(C)c(OC)c(C(=O)O)c2C1=O` (centres undefined), “inactive”.
Regarding `COC(=O)C1=CO[C@@H](O[C@@H]2O[C@H](CO)[C@@H](O)[C@H](O)[C@H]2O)[C@@H]2[C@@H](CO)[C@@H](O)C(O)[C@H]12` (some centres undefined), the result was inactive.
The result for `CC(C)C[C@H](NC(=O)[C@@H]1O[C@H]1C(=O)O)C(=O)NCCCCN=C(N)N` reads “inactive”; that for `C[C@@H]1O[C@@H](OC[C@H]2O[C@@H](OCc3ccccc3)[C@H](O)[C@@H](O)[C@@H]2O)[C@H](O)[C@H](O)[C@H]1O`, “inactive”; that for `CNC(=O)c1ccc2c(c1)CCO[C@H]2CCN1CCN(c2ccc(C(N)=O)cc2)CC1`, “inactive”.
The result for `COC(=O)C1=COC(OC2OC(CO)C(O)C(O)C2O)C2C(COC(=O)/C=C/c3ccc(O)c(O)c3)C(O)C(O)C12` (centres undefined) reads “inactive”; that for `CC(C)C1NC(=O)CNC(=O)C2CCCN2C(=O)C(Cc2c[nH]c3ccccc23)NC(=O)CNC(=O)C(Cc2ccc(O)cc2)NC(=O)CNC1=O` (centres undefined) (cyclo(GVGYGWP); configuration not given here), “inactive”; that for `CC(C)c1ccc2c(c1)C(=O)CC1C(C)(C(=O)O)CCCC21C` (centres undefined), “inactive”.
Next, `C=C1CCC2(C(=O)OC3OC(CO)C(O)C(O)C3O)CCC3(C)C(=CCC4C5(C)CCC(OC6OC(CO)C(OC7OC(C)C(O)C(O)C7O)C(OC7OCC(O)C(O)C7O)C6O)C(C)(C)C5CCC43C)C2C1` (centres undefined): “inactive”.
Consider `C=C1CC2C(C)(CCC(=O)O)C(C(C)(C)O)CCC2(C)C2(C(=O)OC)C(=O)C(C)(O)C(=O)C12C` (centres undefined), for which the result was inactive.
Next, `COc1ccc(-n2c(SCC#N)nc3sc4c(c3c2=O)CCCC4)cc1`: “inactive”.

The values are drawn from PubChem BioAssay (NCATS).
